Sampled rows, rich in hits. Any-hit rate of the full collection: about 5.7%.
KB-3-1 tox – kills parental KB-3-1 adenocarcinoma cells. Potency, µM (series often up to 46.1 µM), actives largely listed as cytotoxic. AID 1347075. KB-3-1 viability, CellTiter-Glo ATP luminescence, 72 h. hit rate 1.4% among 400,000; further: potency means the concentration at half of the fitted maximal effect; nearly all actives have a fitted effect of over 60% in size
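Here the drug-naive KB-3-1 line serves as comparator for MDR sub-line selectivity; cells received compound titrations, 72 h at 37 °C, then CellTiter-Glo readout.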
Giardia killer – kills Giardia lamblia; AID 540267; Giardia lamblia trophozoite viability; activity change, % at 7.66 µM, hits read low; hit rate 0.15% among 340,000; in the data active means activity change below about -80%; inconclusive means between about -30% and that limit;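 further: parasites exposed to compound for two days anaerobically before the ATP read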
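Luminescent ATP signal served as the viability read-out, measured 15-30 min after adding ATP detection reagent to trophozoites that had been incubated with compounds for 48 hrs at 37 deg C anaerobically at 100 cells/well.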
Nrf2 inh – Nrf2 pathway inhibition; A549 ARE-Fluc reporter, luciferase luminescence, 18-24 h; Potency, µM (highest dose often 46 µM), for the others: at the highest dose activity change, negative = inhibition, usual class: inhibitors; hit rate 2.1% among 360,000; further: potency means the concentration at half of the fitted maximal effect; nearly all actives have a fitted effect of over 60% in size
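In this cell-based qHTS, ARE-driven firefly luciferase in A549 cells reports Nrf2 activity; the luminescent signal after BugLite lysis is the measured value, with a prior CellTiter-Fluor read for cell health.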
A549 tox-1 – kills or reduces viability of A549 cells in Nrf2 counter-screen | A549 ARE-Fluc cells, CellTiter-Fluor viability, 18-24 h | Potency, µM (top dose mostly 46 µM), for inactives: at the top dose activity change, negative = cytotoxicity, usual class: inhibitors | hit rate 0.16% among 390,000; further: potency means the concentration at half of the fitted maximal effect
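A549 ARE_Fluc cells in 5% FBS OPTI-MEM were exposed to compounds in concentration-response for 18-24 h at 37 deg C. Viability was read by CellTiter-Fluor fluorescence (Ex 405/Em 525) after 30 min, before the luciferase read.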
PI4K2A inh – PI4K2A (human) kinase inhibition. Q9BTU6. activity change, negative = inhibition, % at 76.9 µM. hit rate 0.13% among 420,000. purified PI4K2A, ADP-Glo luminescence, 1 h; stronger effect = lower value; in the data active means activity change below about -50%; inconclusive means mostly about -30% to -49%;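 further: -100% = wells without enzyme as full effect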
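PI4K2A activity was measured by ADP-Glo luminescence: enzyme (4 ug/mL stock) and phosphatidylinositol (1.2 mM stock) in Tris pH 7.5/MgCl2/EGTA/Triton X-100 buffer were reacted with ATP (300 microM stock) for one hour at ambient temperature.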
KB-V1 MDR tox – KB-V1 MDR subline cytotoxicity; KB-V1 MDR cells viability, CellTiter-Glo, 72 h; Potency, µM (highest dose often 46.1 µM), most hits filed as cytotoxic; hit rate 3.4% among 400,000; further: potency means the concentration at half of the fitted maximal effect; nearly all actives have a fitted effect of over 60% in size
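Drug-selected KB-V1 cells, grown in DMEM lacking phenol red with 10% FBS, receive compound titrations; after three days at 37 degrees C, surviving cell ATP is quantified by CellTiter-Glo luminescence and responses normalized and curve-fitted.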
FLuc counter 3 – firefly luciferase inhibition, Nrf2 hit validation | purified firefly luciferase, luminescence inhibition | hit rate 4% among 1,400 | Potency, µM (titrated, usually from 57.5 µM), for inactives: at the highest dose activity change, negative = inhibition, most hits filed as inhibitors | AID 720522 | shares compounds with Nrf2 inh; further: potency means the concentration at half of the fitted maximal effect; nearly all actives have a fitted effect of over 65% in size
Target sequence (P08659 whole entry, looked up): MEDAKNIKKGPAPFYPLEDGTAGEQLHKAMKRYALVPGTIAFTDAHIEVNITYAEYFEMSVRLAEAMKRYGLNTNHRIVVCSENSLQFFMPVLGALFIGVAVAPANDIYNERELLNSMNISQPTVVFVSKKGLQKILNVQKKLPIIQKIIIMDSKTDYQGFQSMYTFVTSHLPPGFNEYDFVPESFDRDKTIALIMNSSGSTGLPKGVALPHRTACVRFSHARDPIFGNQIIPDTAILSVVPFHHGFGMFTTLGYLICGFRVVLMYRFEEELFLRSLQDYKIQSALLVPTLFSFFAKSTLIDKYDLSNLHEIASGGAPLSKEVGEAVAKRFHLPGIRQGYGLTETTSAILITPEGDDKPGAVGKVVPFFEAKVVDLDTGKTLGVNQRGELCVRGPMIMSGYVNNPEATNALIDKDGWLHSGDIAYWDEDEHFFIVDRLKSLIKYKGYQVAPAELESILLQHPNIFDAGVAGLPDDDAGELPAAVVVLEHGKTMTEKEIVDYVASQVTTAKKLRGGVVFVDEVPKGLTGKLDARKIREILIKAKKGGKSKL
A549 tox-2 – counter-screen for Nrf2 inhibitors: cytotoxicity in A549 ARE cells | shares compounds with Nrf2 inh | A549 ARE-Fluc cells, cytotoxicity counterscreen | Potency, µM (doses to about 46.1 µM), for the others: top-dose activity change, negative = cytotoxicity, actives largely listed as inhibitors | hit rate 2% among 1,400 | AID 720523;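 further: potency means the concentration at half of the fitted maximal effect; cells exposed to compounds for 18 to 24 hours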
Nrf2 ARE inh – confirmation of Nrf2 inhibitors in A549 ARE reporter cells. A549 ARE-firefly luciferase reporter, luminescence. hit rate 74% among 1,400. AID 720524. shares compounds with Nrf2 inh. Potency, µM (series often up to 46.1 µM), inactives show at the highest dose activity change, negative = inhibition, most hits filed as inhibitors; further: potency means the concentration at half of the fitted maximal effect; nearly all actives have a fitted effect of over 65% in size
* = called active by the depositor; i = inactive; ? = inconclusive; . = not tested or not shown; ! = repeats disagree; [ ] = dose if it differs, or a comment. Unless noted, the call rests on the fitted dose curve; in most records, active means well fitted curve in the direction sought with a large enough effect; inconclusive means small, poorly fitted or top-dose-only effect, or another doubt; inactive means no such curve, though single readings can be large; an effect the other way counts as inactive or inconclusive. Unless noted, on the % scale 0 is the no-effect control and ±100 the full control effect.

SMILES | KB-3-1 tox | Giardia killer | Nrf2 inh | A549 tox-1 | PI4K2A inh | KB-V1 MDR tox | FLuc counter 3 | A549 tox-2 | Nrf2 ARE inh
COC(=O)c1c(NC(=O)c2ccco2)sc2c1CCC2 | i | 12.3 | ? | 14.8% | -1.7 | i | . | . | .
C[n+]1ccccc1COc1ccc(C(C)(C)C)cc1 | 23.1µM* | 3.2 | 2.31µM* | ? | -0.9 | ? | -9.2% | -10.6% | 5.17µM*
Cc1ccc[n+](C(C)C(=O)c2ccc(-c3ccccc3)cc2)c1 (centres undefined) | i | 7.4 | -20.1% | -0.1% | -1.2 | i | . | . | .
CC[n+]1c(/C=C(\C)OC)sc2ccccc21 | i | 6.8 | -10.7% | -1.8% | -2.2 | i | . | . | .
Cc1ncc(CO)c2c1Oc1nc(-c3ccccc3)nc(SCC(=O)Nc3cccc(O)c3)c1C2 | ? | 4.8 | 1.84µM* | ? | -3.5 | i | -2.2% | -14.4% | 5.8µM*
COc1cc(F)c(S(=O)(=O)N2CCN(S(=O)(=O)c3ccco3)CC2)c(F)c1 | . | . | 9.3% | -4.0% | . | . | . | . | .
S=C(NCCc1ccccc1)Nc1cccc2cnccc12 | 4.11µM* | 16.6 | 3.66µM* | -24.0% | -17.8 | 8.2µM* | 0.0426µM* | -15.9% | 2.59µM*
O=c1c2ccccc2nc2n1CCN2Cc1ccc(Cl)cc1 | 16.4µM* | -15.2 | 5.8µM* | -21.2% | 0.0 | 4.61µM* | -15.5% | -12.5% | 4.11µM*
CCOC(=O)O[C@]1(C(=O)COC(=O)CC)CC[C@H]2[C@@H]3CCC4=CC(=O)C=C[C@]4(C)[C@H]3[C@@H](O)C[C@@]21C | i | 5.5 | 0.058µM* | -4.8% | 0.6 | i | -1.2% | -9.7% | 0.058µM*
CCCCCCCCCCCCCCCC[N+](C)(C)Cc1ccc(F)cc1 | ? | -7.4 | ? | -12.3% | -2.5 | i | . | . | .
Cc1cc(NS(=O)(=O)c2ccc(NC(=O)CSc3nnc(-c4ccco4)n3-c3ccc(Cl)cc3)cc2)nc(C)n1 | . | . | . | . | -4.2 | . | . | . | .
O=C(Nc1nonc1NC(=O)c1cccs1)c1cccs1 | ? | 23.0 | 1.64µM* | ? | -0.5 | 10.3µM* | -15.0% | -11.9% | 6.51µM*
CC(C)CN1C(=O)[C@]2(CC(=O)N(C)C2c2ccccc2)c2cc(-n3cc(CO)nn3)ccc21 (some centres undefined) | . | . | . | . | -8.2 | . | . | . | .
O=C(O)CSc1c(-c2ccccc2)c2cc(Cl)ccc2[nH]c1=O | i | 6.7 | 6.8% | 9.6% | -7.4 | i | . | . | .
CC(=O)N(C(C)=O)N1C(=O)C2C3c4ccccc4C(c4ccccc43)C2C1=O (centres undefined) | i | 1.8 | 9.2µM* | ? | 3.4 | ? | -27.1% | ? | 14.6µM*
O=C(Cc1ccc(Cl)cc1)Nc1ccncc1 | i | 22.4 | 5.8µM* | -10.8% | 3.6 | i | 1.6% | 3.5% | -23.6%
C=CCn1c(SCc2c(C)noc2C)nc2sc3c(c2c1=O)CCCC3 | 18.4µM* | 6.1 | 9.2µM* | ? | -1.0 | 23.1µM* | -1.0% | -14.5% | ?
CCn1c(COc2ccccc2)nnc1SCC(=O)Nc1ccc(Oc2ccccc2)cc1 | . | . | . | . | -4.7 | . | . | . | .
Cc1cc(Cl)c(S(=O)(=O)N2CCCC2)cc1OCC(=O)NC1CCCCC1 | i | -5.4 | 7.31µM* | . | -2.8 | i | 0.2% | -17.9% | .
Cc1cccc2c1-c1sc(C(=O)N(C)c3cccc(C(F)(F)F)c3)cc1CO2 | i | . | ? | -3.0% | 4.6 | i | . | . | .
COc1cccc(CN(C(=O)c2oc3cc(C)ccc3c2C)C2CCS(=O)(=O)C2)c1 (centres undefined) | . | . | ? | -13.7% | -8.6 | . | . | . | .
CCCCNC(=S)Nc1cccc2cnccc12 | i | -5.2 | -21.7% | -5.4% | -0.2 | ? | . | . | .
COc1ccc(-c2nnc(NC(=O)Nc3ccc4ccccc4c3)s2)cc1OC | i | . | . | . | . | i | . | . | .
Cc1cc(OCC(=O)Nc2ccncc2)cc(C)c1Br | ? | -4.8 | 9.2µM* | -7.7% | 7.2 | ? | -9.5% | 11.0% | 8.2µM*
C[n+]1ccccc1/C=C/c1ccc([N+](=O)[O-])cc1 | i | 22.4 | 3.66µM* | ? | -3.0 | ? | 1.1% | ? | 7.31µM*
SMILES | KB-3-1 tox | Giardia killer | Nrf2 inh | A549 tox-1 | PI4K2A inh | KB-V1 MDR tox | FLuc counter 3 | A549 tox-2 | Nrf2 ARE inh
CCOC(=O)c1cnn(-c2ccc(C(=O)Nc3cc(OC)c(OC)c(OC)c3)cc2)c1N | i | . | . | -2.1% | -6.5 | i | . | . | .
COc1ccc(CCNc2c(C)c(C)nc3ncnn23)cc1 | i | -3.7 | 1.03µM* | ? | 8.7 | i | 0.4% | -22.1% | 2.06µM*
Cc1cccc(N2CCN(C(=O)C3CCC(CNS(=O)(=O)c4cccs4)CC3)CC2)c1C (centres undefined) | 20.6µM* | 2.7 | 6.51µM* | -20.5% | 0.1 | ? | 0.3% | -17.2% | 8.2µM*
CCS(=O)(=O)c1ncc(N(Cc2cccc(F)c2)Cc2ccco2)c(C(=O)Nc2ccccc2Cl)n1 | i | . | 10.2% | 1.1% | -1.1 | i | . | . | .
O=C(Nc1ccc(Cl)cc1)c1nc[nH]c1C(=O)NCc1ccccc1 | ? | -7.1 | ? | -0.7% | -1.6 | 16.4µM* | . | . | .
CSc1ccc2nnc(-c3cccc(F)c3)n2n1 | i | -5.0 | ? | -8.8% | -0.8 | 13µM* | . | . | .
Cc1ccc(C(=O)N/C(=C\c2ccco2)C(=O)NCc2cccnc2)cc1 | i | 6.2 | 13.4% | 2.5% | 2.5 | i | . | . | .

Screening data from PubChem BioAssay.
